Assay results taken from PubChem BioAssay.

What follows are compounds tested against Voltage-gated potassium channel subunit beta-2 (Rattus norvegicus) (UniProt P62483) (assay: KvBeta positive modulators, primary screen, biochemical, NADPH fluorescence (AID 623;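 also: fluorescence intensity change per second fitted from 20 to 320 s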)). Conditions: Recombinant KvBeta, NADPH fluorescence decrease slope, 10 min; at 10 µM; stronger effect = lower value;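 active = NADPH fluorescence slope more negative than the mean of all samples by about 3 SD, 99.7% confidence; inactive = the rest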.
Voltage-gated potassium channel subunit beta-2 (Rattus norvegicus), sequence (P62483 whole entry, looked up): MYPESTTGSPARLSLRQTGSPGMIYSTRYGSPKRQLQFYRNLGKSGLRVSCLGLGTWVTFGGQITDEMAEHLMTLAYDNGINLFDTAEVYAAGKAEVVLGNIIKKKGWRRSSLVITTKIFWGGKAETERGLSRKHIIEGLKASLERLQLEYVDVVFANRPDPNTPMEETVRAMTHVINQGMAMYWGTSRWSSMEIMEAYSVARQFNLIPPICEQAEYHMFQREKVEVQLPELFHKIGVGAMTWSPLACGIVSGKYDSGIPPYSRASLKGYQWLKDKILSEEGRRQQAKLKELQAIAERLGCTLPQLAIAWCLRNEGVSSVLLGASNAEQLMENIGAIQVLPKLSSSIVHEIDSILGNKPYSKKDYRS

NADPH fluorescence slope, inactive:
Cc1ccc(N(C(C)C(=O)Nc2ccc(S(=O)(=O)N3CCOCC3)cc2)S(C)(=O)=O)cc1 (stereo not given) -1.3e-05
c1ccc(N2CCN(Cc3cn4cccnc4n3)CC2)cc1 -4e-06
Oc1ccc(N2CCN(C(c3ccncc3)c3nnnn3C3CCCC3)CC2)cc1 (stereo not given) -4.4e-05
COC(=O)[C@H](C)NC(=O)Nc1cccc(C(F)(F)F)c1 2.9e-05
CCCCNC(=O)c1nc2ncc(Br)cn2n1 -7.5e-05
CCN1CCN(C(c2cccs2)C(C)NC(=O)c2ccccc2)CC1 (stereo not given) -3.6e-05
COc1ccc(C2C(C#N)=C(N)Oc3cc4c(cc32)OCO4)cc1 (stereo not given) -5.6e-05
CCn1c(=O)c(C(=O)NCc2ccc(OC)cc2)c(O)c2ccccc21 -2.5e-05
CCOC(=O)c1ccccc1NC(=O)c1ccc2c(=O)n3c(nc2c1)CCCCC3 -1.5e-05
CN(CCc1ccccn1)c1ncnc2[nH]ncc12 -3.6e-05
CN(C(=O)c1cc2sccc2n1C)C1CCCCC1 2.7e-05
COc1ccc(-n2c(SCC(=O)N3CCCCC3C)nnc2-c2cccnc2)cc1 (stereo not given) -5.2e-05
CCn1nnc(NC(=O)c2ccccc2Br)n1 -5.5e-05
CC(=O)N1CCN(c2ccc(S(=O)(=O)N3CCCCC3)cn2)CC1 1.1e-05
CC1CCN(C(=O)CSCC(=O)Nc2nc(-c3cccs3)cs2)CC1 -1.9e-05
Cn1cnc2c1c(=O)n(Cc1cccc(Br)c1)c(=O)n2C 8.1e-07
O=C(NC1CCCCC1)C1CCCN1C(=O)NCc1ccccc1 (stereo not given) -5.2e-05
CCOC(=O)c1ccc(NC(=O)COc2ccc(-n3cnnn3)cc2)cc1 -1.2e-05
Cc1cc(C)c2c(=O)n(CC(=O)NCCCN3CCOCC3)sc2n1 -3.1e-05
Cc1cccc2sc(NC(=O)CN(C)S(=O)(=O)c3cccs3)nc12 1e-05
CCCc1nc(NCc2ccncc2)c2nnn(Cc3ccccc3F)c2n1 -0.000136
O=S1(=O)CCC(NS(=O)(=O)/C=C/c2ccccc2)C1 (stereo not given) -0.000106
O=C(NCC1CCCO1)C1CCCN(S(=O)(=O)c2cccc3nsnc23)C1 (stereo not given) 6e-05
COc1ccccc1NC(=O)N(C1CCCC1)C1CCN(C(C)=O)CC1 -3.7e-05
O=C1NC(Cc2c[nH]c3ccccc23)C(=O)N1CCOc1ccccc1 (stereo not given) -4.2e-05
COC(=O)C(C)Sc1nnc2n(-c3cccc(C)c3)c(=O)c3c4c(sc3n12)CCCC4 (stereo not given) -3.5e-06
COc1ccc2[nH]c(=O)c(CN(CC3CCCO3)C(=O)Nc3ccc(F)cc3)cc2c1 (stereo not given) 7.8e-06
Cc1nc2ccccc2c2oc(C(=O)NCC3COc4ccccc4O3)cc12 (stereo not given) -1.4e-05
CCN(Cc1cc2ccccc2[nH]c1=O)S(=O)(=O)c1ccccc1 1.2e-05
CC(=O)NC(=O)NC1CSCC1OC(C)=O (stereo not given) -1.3e-05
COc1ccc(S(=O)(=O)NCC(c2cccnc2)N2CCN(c3ccc(F)cc3)CC2)cc1C (stereo not given) 1.7e-05
COCCn1c(CN2CCN(c3cccc(Cl)c3)CC2)nc2c1c(=O)n(C)c(=O)n2C -4e-05
CC1(C)CC(CCNC(=O)c2ccco2)CC(C)(C)N1 -1.8e-05
O=C1c2ccccc2C(=O)N1C/C=C/c1ccccc1 -5.2e-05
CCn1c(SCc2cccc(C(F)(F)F)c2)nnc1-c1ccco1 -3.6e-05
c1ccc(-c2nnc(CSc3nncs3)o2)cc1 -2e-05
Cc1ccc(C)c(N2CCN(S(=O)(=O)c3ccc4c(c3)OCCO4)CC2)c1 3.2e-05
CCOc1cccc(-n2nnnc2-c2ccc(OC)cc2)c1 -1.5e-05
CCOC(=O)C1CCCN(C(=O)c2ccc(CS(=O)(=O)c3ccc(Br)cc3)o2)C1 (stereo not given) -7.7e-05
C=CCSC1=C(C#N)C(c2ccccc2Cl)CC(=O)N1 (stereo not given) 5.8e-06
